Results published in PubChem BioAssay (EPA / NIEHS).
Active and inactive are the calls of the source. The calls were made as follows: active = hit-call score of the fitted dose curve at least 0.9, where 1 is the maximum; inactive = score below 0.9.

What was measured:
[1] = UKN5_HCS_SBAD2_cell_viability: Viability Assessment in the University of Konstanz (UKN) Leist Lab Neurite Outgrowth Assay in human iPSC-derived immature Dorsal Root Ganglia Neurons (UKN5) (AID 2284056)
In short: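 iPSC-derived immature peripheral neurons (SBAD2) seeded on Matrigel with CHIR99021, SU5402 and DAPT, dosed 1 h later for 24 h. Viability from Hoechst H-33342 and calcein-AM live staining, high-content imaging; bidirectional fit versus DMSO.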

[2] = UKN5_HCS_SBAD2_neurite_outgrowth: University of Konstanz (UKN) Leist Lab Neurite Outgrowth Assay in human iPSC-derived immature Dorsal Root Ganglia Neurons (UKN5) (AID 2284070); details: actives raise or lower the signal
In short: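 Neurite area from calcein-AM high-content images after 24 h exposure (staining included), with H-33342 for viability, fitted both directions against DMSO. Cells: thawed immature SBAD2 peripheral neurons, 100.000 cells/cm2, with CHIR99021, SU5402, DAPT; dosing 1 h after seeding.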

[3] = UKN4_HCS_LUHMES_neurite_outgrowth: University of Konstanz (UKN) Leist Lab Neurite Outgrowth Assay in human LUHMES cells (UKN4) (AID 2284206); details: actives raise or lower the signal
In short: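 After 24 h compound treatment beginning shortly after replating of 2-day-differentiated LUHMES cells, calcein-AM and H-33342 live staining allowed high-content imaging of neurite area and viability. Fitted bidirectionally against DMSO.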

[4] = UKN4_HCS_LUHMES_cell_viability: Viability Assessment in the University of Konstanz (UKN) Leist Lab Neurite Outgrowth Assay in human LUHMES cells (UKN4) (AID 2284232)
In short: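 Viability was read by high-content imaging of calcein-AM/H-33342-stained cells after 24 h toxicant exposure, staining included. Cells: human LUHMES on day 2 of dopaminergic differentiation, dosed shortly after attachment; DMSO baseline, bidirectional curve fitting.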

[5] = UKN2_HCS_IMR90_cell_viability: Viability Assessment in the University of Konstanz (UKN) Leist Lab Neural Crest Cell Migration Assay in human induced IMR90 Pluripotent Stem Cells (UKN2) (AID 2284233);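 also: cells exposed to compound for 24 h after a 24 h migration phase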
In short: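 After calcein-AM/Hoechst staining, viability is quantified by high-content fluorescence imaging, relative to DMSO, in iPSC (IMR90)-derived neural crest cells. Exposure lasts 24 h, starting after a 24 h migration period on PLO/laminin/fibronectin coating.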

Measured: AC50

O=[As](O)(O)O
active: [1] 4.31 µM | [2] 1.4 µM | [3] 74.5 µM | [4] 71.4 µM | [5] 104 µM
